Assay [1] is described as follows: NCI Yeast Anticancer Drug Screen. Data for the rad50 strain (AID 155).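 Further: 0% = growth of vehicle-only cultures of the same strain.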 As to conditions: S. cerevisiae rad50 strain growth inhibition, active compounds read high. In short, it runs like this: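 Inhibition values express reduced yeast growth in compound-treated cultures relative to vehicle-treated controls.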
Assay [2] can be described thus: NCI Yeast Anticancer Drug Screen. Data for the mec2-1 strain (AID 157). As to conditions: S. cerevisiae mec2-1 strain, active compounds read high. In short, it runs like this: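 Growth inhibition is read against vehicle-treated controls after compound exposure of the mec2-1 yeast strain, which is defective in DNA damage repair or cell cycle control.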
The nature of assay [3]: NCI Yeast Anticancer Drug Screen. Data for the sgs1 mgt1 strain (AID 161).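 Further: 0% = growth of cultures given vehicle only.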 As to conditions: S. cerevisiae sgs1 mgt1 strain, active compounds read high. Summed up: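 Percent growth inhibition was derived by comparing compound-exposed mutant yeast with vehicle-exposed cultures. The strain carries alterations in DNA damage repair.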
A short description of assay [4]: NCI Yeast Anticancer Drug Screen. Data for the cln2 rad14 strain (AID 165).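 Further: 0% = growth equal to vehicle treated cultures.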 As to conditions: S. cerevisiae cln2 rad14 strain, active compounds read high. In short, it runs like this: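 Growth inhibition, relative to vehicle-treated controls, is the read-out. The test organism is a yeast strain with defined genetic alterations, cln2 rad14.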
The nature of assay [5]: NCI Yeast Anticancer Drug Screen. Data for the bub3 strain (AID 167). As to conditions: S. cerevisiae bub3 mutant strain, active compounds read high. Summed up: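 Steps: expose the mutant yeast strain to compound; grow alongside vehicle-treated cultures; measure growth; express inhibition against the vehicle cultures.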
Assay [6] in a line: NCI Yeast Anticancer Drug Screen. Data for the mlh1 rad18 strain (AID 175). The settings on record: S. cerevisiae mlh1 rad18 strain growth inhibition, active compounds read high. Summed up: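 Cells of a genetically altered yeast strain, deficient in DNA damage repair, were treated with compound. Their growth was then compared with that of vehicle-treated cultures to give inhibition.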

[7] abbreviates: at 5.0 µM (retest, dose inferred, filed as 0.5).
Setting [8] is: at 50.0 µM (retest, dose inferred, filed as 5.0).

This is an account of results in PubChem BioAssay (NCI).

About 79,000 compounds went through this panel and 15% of them were active in at least one assay; those are over-represented in the sample as a whole. Values without a mark were called inactive. The source made the active and inactive calls. No stated cut-off is given here; in the data, active means growth inhibition above about 70%; inactive means the rest.

Take `O=C1CCC(c2ccccc2)=NN1c1nc2ccccc2s1`: the growth inhibition in assay [1] (setting [7]) was 5%; in assay [1] (setting [8]), 90% (active); in assay [1] (at 50.0 µM), 98.3% (active); in assay [2] (setting [7]), -3%; in assay [2] (setting [8]) it was 79% (active); in assay [2] (at 50.0 µM), 99.2% (active). Moreover, the growth inhibition in assay [3] (setting [7]) is 0%; in assay [3] (setting [8]) it was 85% (active); in assay [3] (at 50.0 µM), 99.2% (active); in assay [4] (setting [7]), -3%; in assay [4] (setting [8]), 83% (active); in assay [4] (at 50.0 µM), 99% (active). Also, the growth inhibition was -6% in assay [5] (setting [7]); 95% (active) in assay [5] (setting [8]); 99.3% (active) in assay [5] (at 50.0 µM); 4% in assay [6] (setting [7]); 93% (active) in assay [6] (setting [8]); 99.5% (active) in assay [6] (at 50.0 µM).

`FC(F)(F)c1ccc(NC(=S)SCc2ccc(Cl)cc2)cc1`: the growth inhibition was 8% in assay [1] (setting [7]); 99% (active) in assay [1] (setting [8]); 99.3% (active) in assay [1] (at 50.0 µM); 5% in assay [2] (setting [7]); 99% (active) in assay [2] (setting [8]); 99.7% (active) in assay [2] (at 50.0 µM). Moreover, the growth inhibition in assay [3] (setting [7]) was 13%; in assay [3] (setting [8]), 99% (active); in assay [3] (at 50.0 µM), 99.5% (active); in assay [4] (setting [7]), -3%; in assay [4] (setting [8]), 98% (active); in assay [4] (at 50.0 µM), 99.4% (active). Besides, the growth inhibition was 26% in assay [5] (setting [7]); 99% (active) in assay [5] (setting [8]); 99.5% (active) in assay [5] (at 50.0 µM); 17% in assay [6] (setting [7]); 99% (active) in assay [6] (setting [8]); 99.5% (active) in assay [6] (at 50.0 µM).

As to `O=C1OC(c2cccc(Cl)c2)Sc2ccccc21` (configuration not stated), the growth inhibition in assay [1] (setting [7]) is 2%; in assay [1] (setting [8]), 86% (active); in assay [1] (at 50.0 µM), 51.7%; in assay [2] (setting [7]) it was 0%; in assay [2] (setting [8]), 60%; in assay [2] (at 50.0 µM), 19.4%. Moreover, the growth inhibition is -12% in assay [3] (setting [7]); 56% in assay [3] (setting [8]); 36.2% in assay [3] (at 50.0 µM); -7% in assay [4] (setting [7]); 47% in assay [4] (setting [8]); -16.7% in assay [4] (at 50.0 µM). Also, the growth inhibition in assay [5] (setting [7]) was 26%; in assay [5] (setting [8]), 94% (active); in assay [5] (at 50.0 µM), 83.2% (active); in assay [6] (setting [7]), 0%; in assay [6] (setting [8]) it was 78% (active); in assay [6] (at 50.0 µM), 37.6%.

Turning to `CCCCCCC[CH2][Sn]([CH2]CCCCCCC)([O]c1cccc2cccnc12)[O]c1cccc2cccnc12`, the growth inhibition in assay [1] (setting [7]) is 21%; in assay [1] (setting [8]), 21%; in assay [1] (at 50.0 µM) it was 89.7% (active); in assay [2] (setting [7]) it was 18%; in assay [2] (setting [8]), 18%; in assay [2] (at 50.0 µM), 87.7% (active). In addition, the growth inhibition in assay [3] (setting [7]) is 14%; in assay [3] (setting [8]), 14%; in assay [3] (at 50.0 µM), 89.7% (active); in assay [4] (setting [7]), 9%; in assay [4] (setting [8]), 9%; in assay [4] (at 50.0 µM), 85.4% (active). Also, the growth inhibition in assay [5] (setting [7]) was 4%; in assay [5] (setting [8]), 4%; in assay [5] (at 50.0 µM), 90.1% (active); in assay [6] (setting [7]) it was 10%; in assay [6] (setting [8]) it was 10%; in assay [6] (at 50.0 µM) it was 86.3% (active).

On to `NCc1ccc(O)c(O)c1O`, for which the growth inhibition was -2% in assay [1] (setting [7]); 78% (active) in assay [1] (setting [8]); 14.9% in assay [1] (at 50.0 µM); 8% in assay [2] (setting [7]); 80% (active) in assay [2] (setting [8]); 14.4% in assay [2] (at 50.0 µM). For the same molecule, the growth inhibition in assay [3] (setting [7]) was 8%; in assay [3] (setting [8]) it was 61%; in assay [3] (at 50.0 µM) it was 38.2%; in assay [4] (setting [7]) it was -16%; in assay [4] (setting [8]) it was 52%; in assay [4] (at 50.0 µM) it was -2.75%. Further, the growth inhibition in assay [5] (setting [7]) was -2%; in assay [5] (setting [8]), 82% (active); in assay [5] (at 50.0 µM), 81.4% (active); in assay [6] (setting [7]), -22%; in assay [6] (setting [8]) it was 83% (active); in assay [6] (at 50.0 µM), 16.3%.

Turning to `CCc1ccc(C(=O)O)cc1`, the growth inhibition in assay [1] (setting [7]) was -2%; in assay [1] (setting [8]), -2%; in assay [1] (at 50.0 µM) it was 2.7%; in assay [2] (setting [7]), -2%; in assay [2] (setting [8]) it was -2%; in assay [2] (at 50.0 µM) it was -11.9%. Moreover, the growth inhibition was -1% in assay [3] (setting [7]); 0% in assay [3] (setting [8]); -1.1% in assay [3] (at 50.0 µM); -5% in assay [4] (setting [7]); -17% in assay [4] (setting [8]); 76.7% (active) in assay [4] (at 50.0 µM). The growth inhibition in assay [5] (setting [7]) was -6%; in assay [5] (setting [8]) it was 2%; in assay [5] (at 50.0 µM), -15.2%; in assay [6] (setting [7]), -5%; in assay [6] (setting [8]) it was -3%; in assay [6] (at 50.0 µM) it was 10%.

For the molecule `S=c1[nH]c2cc(-c3ccccc3)ccc2o1`, the growth inhibition in assay [1] (setting [7]) is 63%; in assay [1] (setting [8]), 98% (active); in assay [1] (at 50.0 µM), 64.2%; in assay [2] (setting [7]), 37%; in assay [2] (setting [8]) it was 98% (active); in assay [2] (at 50.0 µM), 53.1%. Besides, the growth inhibition is 17% in assay [3] (setting [7]); 72% (active) in assay [3] (setting [8]); 78% (active) in assay [3] (at 50.0 µM); 52% in assay [4] (setting [7]); 65% in assay [4] (setting [8]); 47.1% in assay [4] (at 50.0 µM). Further, the growth inhibition is 19% in assay [5] (setting [7]); 52% in assay [5] (setting [8]); 52% in assay [5] (at 50.0 µM); 51% in assay [6] (setting [7]); 98% (active) in assay [6] (setting [8]); 47.8% in assay [6] (at 50.0 µM).

As to `COc1cnc2cc3c4c(cccc4c2c1)NC3=O`, the growth inhibition in assay [1] (setting [7]) was 87% (active); in assay [1] (setting [8]), 91% (active); in assay [1] (at 50.0 µM), 80% (active); in assay [2] (setting [7]) it was 51%; in assay [2] (setting [8]) it was 89% (active); in assay [2] (at 50.0 µM), 82.2% (active). The growth inhibition is 55% in assay [3] (setting [7]); 92% (active) in assay [3] (setting [8]); 79.7% (active) in assay [3] (at 50.0 µM); 43% in assay [4] (setting [7]); 83% (active) in assay [4] (setting [8]); 75% (active) in assay [4] (at 50.0 µM). The growth inhibition is 51% in assay [5] (setting [7]); 87% (active) in assay [5] (setting [8]); 80.8% (active) in assay [5] (at 50.0 µM); 75% (active) in assay [6] (setting [7]); 91% (active) in assay [6] (setting [8]); 86% (active) in assay [6] (at 50.0 µM).

`S=C(Nc1ccccc1)NC1CCCCCCCCC1`: the growth inhibition is -2% in assay [1] (setting [7]); 29% in assay [1] (setting [8]); 77% (active) in assay [1] (at 50.0 µM); -8% in assay [2] (setting [7]); 42% in assay [2] (setting [8]); 54.9% in assay [2] (at 50.0 µM). For the same molecule, the growth inhibition in assay [3] (setting [7]) is 5%; in assay [3] (setting [8]) it was 53%; in assay [3] (at 50.0 µM) it was 90.6% (active); in assay [4] (setting [7]) it was -59%; in assay [4] (setting [8]), 71% (active); in assay [4] (at 50.0 µM), 60.7%. Besides, the growth inhibition in assay [5] (setting [7]) is -5%; in assay [5] (setting [8]) it was 27%; in assay [5] (at 50.0 µM), 30.8%; in assay [6] (setting [7]), 0%; in assay [6] (setting [8]), 44%; in assay [6] (at 50.0 µM) it was 88.7% (active).
